This is a sample that favours compounds with a hit; in the whole collection about 2.9% have one here.
DRD3 agonist = qHTS of D3 Dopamine Receptor Agonist: qHTS | D(3) dopamine receptor (Homo sapiens), P35462 | D3R DiscoveRx beta-arrestin cells, luminescence, 90 min | max activation, % | actives 0.58% (n = 410,000); in the data active = max activation above about 30%
Target sequence (P35462 whole entry, looked up): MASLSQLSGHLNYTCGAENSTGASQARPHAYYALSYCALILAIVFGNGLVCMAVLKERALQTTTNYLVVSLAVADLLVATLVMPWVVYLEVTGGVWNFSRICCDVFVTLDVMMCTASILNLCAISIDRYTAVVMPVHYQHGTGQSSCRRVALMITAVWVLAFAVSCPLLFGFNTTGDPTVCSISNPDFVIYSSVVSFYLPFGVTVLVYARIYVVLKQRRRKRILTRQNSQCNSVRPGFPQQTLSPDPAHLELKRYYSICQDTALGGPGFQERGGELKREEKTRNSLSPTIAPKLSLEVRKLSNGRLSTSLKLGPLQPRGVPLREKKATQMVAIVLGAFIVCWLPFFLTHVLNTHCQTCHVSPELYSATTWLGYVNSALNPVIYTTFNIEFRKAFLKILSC
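Cells at 1500/well, incubated overnight, then treated with pinned compounds (dopamine as control) for 90 min at 37 degrees C. DiscoveRx reagent added for 30 - 60 minutes at room temperature; luminescence read.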
D3 antag = qHTS of D3 Dopamine Receptor Antagonist: qHTS. actives 2.5% (n = 360,000). D(3) dopamine receptor (Homo sapiens), P35462. D3R cells, DiscoveRx beta-arrestin luminescence, antagonist mode; stronger effect = lower value. max response, negative = inhibition, %; in the data active = max response below about -50%; inconclusive = no clear call, values can overlap the other calls
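Cells expressing the human receptor were seeded at 1500 cells/well, incubated overnight at 37 degrees C in 5% CO2, then exposed to library compounds with dopamine controls for 90 minutes at 37 degrees C before luminescent detection.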
a7 integrin act = qHTS for Activators of Integrin-Mediated Alleviation for Muscular Dystrophy. alpha7betagal myoblasts, beta-gal FDG fluorescence, 48 h. AID 624291, 2012. Potency, µM (highest dose often 38.3 µM), actives largely listed as activators. actives 0.064% (n = 350,000); note: nearly all actives have a fitted effect of over 60% in size
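Alpha7betagal+/- myoblasts (passage 13) were plated 16-24 hr, then exposed to compounds (1:260 dilution of DMSO stock) for 48 hours at 37C. After MPER lysis, β-galactosidase reporter activity was read as FDG fluorescence (ex 480/em 540) after 30 minutes.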
IDH1 R132H inh = qHTS for Inhibitors of mutant isocitrate dehydrogenase 1 (IDH1): qHTS; actives 0.093% (n = 390,000); IDH1-R132H enzyme, NADPH consumption, diaphorase/resazurin fluorescence; AID 602179, 2012; Potency, µM (titrated, usually from 76.6 µM), most hits filed as inhibitors; note: nearly all actives have a fitted effect of over 65% in size
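IDH1-R132H (0.5 ug/mL dispensed) in pH 7.5 Tris buffer was preincubated 30 min with compound, then given a substrate mix of 0.016 mM NADPH and 2 mM alpha-KG for 80 min at room temperature; remaining NADPH was read by diaphorase/resazurin fluorescence.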
B2AR arrestin = qHTS assay of beta-arrestin-biased ligands of beta2-adrenergic receptor | beta-arrestin recruitment to beta2AR, cell-based reporter | Beta-2 adrenergic receptor (Homo sapiens), P07550 | actives 0.02% (n = 330,000) | Potency, µM (doses to about 46.1 µM), most hits filed as activators | AID 492947, 2010; note: nearly all actives have a fitted effect of over 65% in size
Numbers stand for hits; 0 = inactive; ? = inconclusive; - = no result shown. Unless noted, calls come from the whole dose curve; as a rule, active = well fitted curve in the direction sought with a large enough effect; inconclusive = small, poorly fitted or top-dose-only effect, or another doubt; inactive = no such curve, though single readings can be large; an effect the other way counts as inactive or inconclusive.

SMILES	DRD3 agonist	D3 antag	a7 integrin act	IDH1 R132H inh	B2AR arrestin
Oc1ccc(COC2CCN(Cc3ccccc3)C2)c2cccnc12 (configuration not stated)	-	-	-	-	0
CC(C)(C)OC(=O)C[C@@H]1C/C=C\C[C@@H](CC(=O)NCCO)C(=O)NC[C@@H](c2ccccc2)OC1=O	0	-63	0	0	0
COc1ccc(OCC(=O)Nc2ccc(N3CCN(C(=O)c4ccco4)CC3)cc2)cc1	0	0	0	0	0
Cc1cc(C)c(C)c(OCCCCN(C)Cc2ccccc2)c1	0	-71	0	0	0
CC(Cc1ccccc1)C(=O)NCc1ccncc1 (configuration not stated)	0	?	0	0	0
CC(Oc1ccc(Br)cc1)C(=O)Nc1ccc(S(=O)(=O)N(C)C2CCN(C)CC2)cc1 (configuration not stated)	0	0	0	0	0
COc1ccc(CC(C)N2CCN(c3ccccc3)CC2)cc1OC (configuration not stated)	0	-147	0	0	0
Cn1c(N)c(C(=O)CSc2nn(-c3ccccc3)c(=S)s2)c(=O)n(C)c1=O	0	0	0	0	0
O=C(O)/C=C/C(=O)N1CCN(c2cccc(Cl)c2)CC1	0	-60	0	0	0
Cc1cccc(C)c1NC(=O)c1cc(S(N)(=O)=O)c(Cl)cc1O	0	-	-	-	-
O=C(O)CCCNC(=O)CCn1nnc2ccccc2c1=O	0	0	11.2µM	0	0
COc1ccc(N2CCN(C(=O)c3cc(S(=O)(=O)N4CCCCCC4)cn3C)CC2)cc1	0	-	-	0	-
CC(C)c1nnc(NC(=O)c2nc(S(=O)(=O)Cc3ccccc3F)ncc2Cl)s1	0	-51	0	0	0
CC1CCCC(NC(=O)CSC2=Nc3ccccc3C3CC=NN23)C1C (configuration not stated)	0	0	0	0	0
COc1cc(OC)c(Nc2c3c(nc4nc(-c5cccs5)nn24)CCCC3)cc1Cl	0	-	-	32µM	-
O=C(NCc1ccc(Cl)cc1Cl)c1cccc(N2CCCS2(=O)=O)c1	0	-	-	0	-
Cc1ccccc1OCC(O)Cn1c2ccccc2c2ccccc21 (configuration not stated)	45.6	0	0	0	0
COCCCNCCCCOc1ccc(Br)cc1C	0	-97	0	0	0
CC(C)C[C@H]1CNC(=S)N1C[C@H]1CCCN1C[C@H](Cc1ccccc1)N1C[C@H](Cc2ccc(O)cc2)N(CC2CCCCCC2)C1=S	0	0	-	-	-
CC(C)(C)Nc1nc(NN)nc(NC(C)(C)C)n1	0	-80.0	0	0	0
Cc1c(Cc2ccccc2)sc(NC(=O)Cc2ccccc2)c1C(N)=O	0	0	0	0	-
CC1CCCN(CCCOc2ccc([N+](=O)[O-])cc2)C1 (configuration not stated)	0	0	0	0	0
COc1cc(-c2nc(-c3ccc(NC(=O)c4ccc(Br)o4)cc3)no2)cc(OC)c1OC	105	0	0	0	0
Cc1ccc(N2C(=O)CSC2c2cccs2)cc1 (configuration not stated)	0	-56.8	0	0	0
COc1cccc(CNC(=O)CC(c2ccc(F)cc2)N2Cc3ccccc3C2=O)c1 (configuration not stated)	0	-	-	0	-
SMILES	DRD3 agonist	D3 antag	a7 integrin act	IDH1 R132H inh	B2AR arrestin
CC(C)Nc1nc(NCCOc2ccccc2Cl)c2sc(-c3ccccc3)cc2n1	0	?	-	-	-
O=C(c1ccc(CS(=O)(=O)c2c(Cl)cccc2Cl)o1)N1CCN(c2ccccc2)CC1	0	-	-	0	-
CC(C)(C)[C@@H]1COC(=O)[C@H](Cc2ccc(F)cc2)C/C=C\C[C@@H](CC(=O)N(CCO)Cc2ccccc2)C(=O)N1	42	0	0	0	0
Cc1ccc(/C=C2\C(=O)ON=C2c2ccccc2)o1	0	0	0	0	0
CCC1CCCCN1CCCNC(=O)C1CCN(c2nnc(-n3cccc3)s2)CC1 (configuration not stated)	0	0	0	0	0
CC1CCN(CCOCCOc2ccc(Cl)cc2Br)CC1	0	-88	0	0	0
CC1=C(C(N)=O)C(c2cccc(Br)c2)n2nc(SCc3ccccc3Cl)nc2N1 (configuration not stated)	56	-	-	0	-
CCC(=O)OCCNc1cc(Sc2nccn2C)c2nonc2c1[N+](=O)[O-]	0	-101	0	0	0
COC(=O)c1[nH]c2cc(C)ccc2c1NC(=O)CN1CCc2cc(OC)c(OC)cc2C1	0	-67.4	0	0	0
Cc1ccc(C(C(=O)NC2CCCC2)N(C(=O)CCC(=O)Nc2cc(C)on2)c2ccccc2)cc1 (configuration not stated)	0	0	0	0	0
CC1=C(C(=O)N2CCCCCC2)CC(CC(=O)NCC2CCCCC2)C(=O)N1Cc1ccccc1 (configuration not stated)	0	0	-	-	-
CSc1ccccc1C(=O)C1CCCN(Cc2c(C)n(C)n(-c3ccccc3)c2=O)C1 (configuration not stated)	0	0	0	0	0
O=C(Nc1ccc2c(c1)OCCO2)C(c1cc2ccccc2o1)N1CCN(c2ccc(F)cc2)CC1 (configuration not stated)	0	0	-	-	-
CCOc1ccc(CCNC(=O)CCc2c(C)nc3c(-c4ccccc4)c(C)nn3c2C)cc1OCC	0	-	-	0	-
O=C(COC(=O)c1ccccc1F)Nc1cccnc1Cl	39	0	0	0	0
CCCNC(=O)C(Cc1ccccc1)NC(=O)c1ccccn1 (configuration not stated)	0	-56	0	0	0
CCC1CCCCN1C(=O)c1c[nH]c2ccc(S(=O)(=O)Nc3cccc(OC)c3)cc2c1=O (configuration not stated)	0	-	-	0	-
Cc1cc([N+](=O)[O-])cc2ncccc12	0	-75.1	0	0	0
Cc1nnc(C(C)C)n1C1C[C@H]2CC[C@@H](C1)N2CC[C@H](NC(=O)C1CCC(F)(F)CC1)c1ccccc1 (some centres not stated)	0	-	-	-	-
CN(C)CCCNc1nc2cc(-c3cccc(C(F)(F)F)c3)sc2c(=O)n1C	0	0	-	-	-
CCCCCC[N+](C)(C)CC/C=C1/c2ccccc2Sc2ccc(Cl)cc21	0	-105.4	0	0	0
CCN(C(=O)C1CCN(S(=O)(=O)c2cc(Br)cc3c2N(C(C)=O)CC3)CC1)c1cccc(C)c1	0	-	-	0	-
CCCc1ccc(OC(C)C(=O)Nc2sc3c(c2C(=O)OC)CCCCC3)cc1 (configuration not stated)	0	-	-	0	-
CC1CN(Cc2c(O)ccc3c(=O)c(-c4ccccc4)coc23)CC(C)O1 (configuration not stated)	0	0	0	0	0
